Assay [1] can be described thus: qHTS of pediatric cancer cell lines to identify multiple opportunities for drug repurposing: Primary screen for SK-N-MC cells (AID 1347093). Also: potency is read from the fitted curve at half-maximal effect. The settings on record: SK-N-MC viability, CellTiter-Glo luminescence, 48 h; series mostly up to 46 µM. The essentials: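 Metabolically active cells were quantified by ATP-dependent luminescence (CellTiter-Glo, 15 min at room temperature) following 48 h treatment. Cells had been plated at 500-1,000 per well and settled for 5 h beforehand.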
Background: In qHTS, concentration-response curves come from the screen itself.

A short description of assay [2]: qHTS of pediatric cancer cell lines to identify multiple opportunities for drug repurposing: Primary screen for BT-37 cells (AID 1347094). Also: potency is read from the fitted curve at half-maximal effect. To be noted: BT-37 viability, CellTiter-Glo luminescence, 48 h; series mostly up to 57.3 µM. An outline of the steps:
(§1)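 500-1,000 cells/well; 5 h pre-incubation 37 °C/5% CO2; compound pinned; 48 h; CellTiter-Glo, 15 min RT; luminescence. MIPE 11-pt from 0.78 nM, NPC 8-pt from 0.59 nM final. Bortezomib 2.3 µM final as positive control.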

Assay [3] in a line: qHTS of pediatric cancer cell lines to identify multiple opportunities for drug repurposing: Primary screen for NB-EBc1 cells (AID 1347095). Also: potency is read from the fitted curve at half-maximal effect. To be noted: NB-EBc1 neuroblastoma viability, CellTiter-Glo luminescence, 48 h; series mostly up to 46 µM. The essentials: as §1
Assay [4] can be described thus: qHTS of pediatric cancer cell lines to identify multiple opportunities for drug repurposing: Primary screen for Saos-2 cells (AID 1347097). Also: nearly all actives have a fitted effect of over 40% in size. Also: potency is read from the fitted curve at half-maximal effect. The settings on record: Saos-2 viability, CellTiter-Glo ATP luminescence, 48 h; series mostly up to 46 µM. The essentials:
as §1

Assay [5] is described as follows: qHTS of pediatric cancer cell lines to identify multiple opportunities for drug repurposing: Primary screen for NB1643 cells (AID 1347099). Also: nearly all actives have a fitted effect of over 50% in size. Also: potency is read from the fitted curve at half-maximal effect. To be noted: NB1643 neuroblastoma viability, CellTiter-Glo luminescence, 48 h; series mostly up to 46 µM. The essentials:
as §1

Assay [6] is described as follows: qHTS of pediatric cancer cell lines to identify multiple opportunities for drug repurposing: Primary screen for LAN-5 cells (AID 1347100). Also: potency is read from the fitted curve at half-maximal effect. The settings on record: LAN-5 neuroblastoma viability, CellTiter-Glo luminescence, 48 h; series mostly up to 46 µM. The essentials:
(§2)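 Viability after 48 h compound treatment at 37C, 500-1,000 cells/well, read as ATP luminescence with CellTiter-Glo. Primary screens used 11-point (MIPE, 0.78 nM-46 µM) or 8-point (NPC, 0.59 nM-46 µM) final concentrations; follow-up screens used 11-point dilutions.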

A short description of assay [7]: qHTS of pediatric cancer cell lines to identify multiple opportunities for drug repurposing: Primary screen for BT-12 cells (AID 1347101). Also: nearly all actives have a fitted effect of over 25% in size. Also: potency is read from the fitted curve at half-maximal effect. The settings on record: BT-12 viability, CellTiter-Glo luminescence, 48 h; series mostly up to 57.3 µM. The essentials: (§3)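 Cells (500-1,000/well) rested 5 h, then received compounds for 48 h; metabolically active cells were measured by CellTiter-Glo luminescence. Final concentrations spanned up to 46 µM (MIPE, 11-point) or 0.59 nM-46 µM (NPC, 8-point) in primary screens, 11-point in follow-ups.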

Assay [8] can be described thus: qHTS of pediatric cancer cell lines to identify multiple opportunities for drug repurposing: Primary screen for Rh18 cells (AID 1347102). Also: nearly all actives have a fitted effect of over 65% in size. Also: potency is read from the fitted curve at half-maximal effect. The settings on record: Rh18 rhabdomyosarcoma viability, CellTiter-Glo luminescence, 48 h; series mostly up to 46 µM. The essentials: as §2
Assay [9] can be described thus: qHTS of pediatric cancer cell lines to identify multiple opportunities for drug repurposing: Primary screen for SK-N-SH cells (AID 1347098). Also: nearly all actives have a fitted effect of over 65% in size. Also: potency is read from the fitted curve at half-maximal effect. The settings on record: SK-N-SH viability, CellTiter-Glo luminescence, 48 h; series mostly up to 57 µM. An outline of the steps:
as §3

Assay [10] in a line: qHTS of pediatric cancer cell lines to identify multiple opportunities for drug repurposing: Primary screen for U-2 OS cells (AID 1347096). Also: nearly all actives have a fitted effect of over 50% in size. To be noted: U-2 OS viability, CellTiter-Glo luminescence, 48 h; series mostly up to 46 µM. The essentials:
as §2

Potency data for 22 compounds are collected here from PubChem BioAssay (NCATS).

Inconclusive results are not listed. The source made the active and inactive calls. Calls follow the shape of the dose curve; as a rule, active = well fitted curve in the direction sought with a large enough effect; inconclusive = small, poorly fitted or top-dose-only effect, or another doubt; inactive = no such curve, though single readings can be large; an effect the other way counts as inactive or inconclusive.

Consider `COC(=O)c1cc(Cl)ccc1NS(=O)(=O)C(F)(F)F`, for which the Potency entry in assay [1], in assay [2], in assay [3], in assay [4], in assay [5] and in assay [6] was “inactive” in each case. Also, the Potency entry in [7] and in [8] was “inactive” throughout.

On to `CC(C)CCCC(C)NCCC(C)C` (stereo not given), for which the Potency result in [1], in [2], in [3], in assay [4], in assay [9] and in assay [5] was “inactive” each time. In addition, the Potency result in assay [6], in [7] and in assay [8] was “inactive” each time.

`CCn1ccc(NS(=O)(=O)c2ccc(N)cc2)nc1=O`: the Potency result in [1], in assay [2], in assay [3], in assay [9], in assay [5] and in assay [6] was “inactive” in each case. Moreover, the Potency entry in [8] was “inactive”.

Consider `CNC(=O)c1cnn(-c2nc(N)c3ncn([C@@H]4O[C@H](CO)[C@@H](O)[C@H]4O)c3n2)c1`, for which the Potency result in [1], in assay [2], in assay [3], in assay [4], in [9] and in assay [5] was “inactive” throughout. Besides, the Potency entry in assay [6], in assay [7] and in assay [8] was “inactive” throughout.

Take `CCCCCCCCCCCCCC[N+](C)(C)C`: the Potency in [1] was 3.35 µM (active); in assay [2], 15.5 µM (active); in assay [3] it was 21.1 µM (active); in [4] it was 16.8 µM (active); in assay [9], 15.4 µM (active); in [5], 23.7 µM (active). Also, the figures for the Potency in [6], in assay [7] and in assay [8] were 7.5 µM (active), 3.89 µM (active) and 4.22 µM (active), respectively.

For the compound `COCCc1ccc(OCC2CO2)cc1` (stereo not given), the Potency result in [1], in [2], in assay [3], in assay [4], in [9] and in assay [5] was “inactive” throughout. The Potency entry in assay [6], in [7] and in assay [8] was “inactive” each time.

As to `CN=C(N)NC(=O)Nc1c(C)cccc1C`, the Potency entry in assay [1], in assay [2], in assay [3], in assay [4], in [9] and in assay [6] was “inactive” in each case. Moreover, the Potency result in assay [7] was “inactive”.

For `OC1(c2ccccc2)CCNCC1`, the Potency entry in assay [1], in assay [2], in assay [10], in assay [4], in assay [9] and in [5] was “inactive” each time. In addition, the Potency entry in [6], in assay [7] and in [8] was “inactive” throughout.

With `COCCc1ccccn1`, the Potency result in [1], in assay [2], in assay [3], in assay [9], in [6] and in assay [7] was “inactive” in each case. Besides, in assay [8], the Potency entry was “inactive”.

For `CN(C)CCN(Cc1ccsc1)c1ccccn1`, the Potency entry in assay [1], in assay [2], in [10], in assay [4], in assay [9] and in [5] was “inactive” in each case. Moreover, the Potency entry in assay [7] and in assay [8] was “inactive” in each case. Further, in assay [6], the Potency is 0.001 µM (active).

Consider `O=C(Nc1ccc(Cl)cc1)Nc1ccc(Cl)c(C(F)(F)F)c1`, for which the Potency in assay [1] was 4.73 µM (active); in assay [2], 27.6 µM (active); in [3] it was 5.96 µM (active); in [4], 13.3 µM (active); in assay [9], 8.64 µM (active); in assay [7], 9.78 µM (active).

Turning to `Cc1cc(=O)oc2cc(O[C@@H]3SC[C@@H](O)[C@H](O)[C@H]3O)ccc12`, the Potency entry in assay [1], in assay [2], in assay [10], in [4], in assay [9] and in assay [5] was “inactive” throughout. The Potency entry in assay [6], in assay [7] and in assay [8] was “inactive” throughout.

As for `Cc1ccc2c(Cl)cc(Cl)c(O)c2n1`, the Potency result in assay [1], in assay [2], in assay [3], in [4], in assay [9] and in assay [5] was “inactive” each time. Besides, the Potency result in assay [6], in assay [7] and in assay [8] was “inactive” throughout.

As to `CO/N=C(/C(=O)N[C@@H]1C(=O)N2C(C(=O)[O-])=C(C[n+]3ccn4ncccc43)CS[C@H]12)c1nsc(N)n1`, the Potency result in assay [1], in [2], in assay [3], in assay [4], in assay [9] and in assay [6] was “inactive” each time. The Potency result in assay [7] was “inactive”.

With `c1ccc2c(c1)CCc1ccccc1N2`, the Potency entry in assay [1], in assay [10], in assay [4], in [9], in assay [5] and in assay [6] was “inactive” each time. The Potency entry in assay [7] and in assay [8] was “inactive” in each case.

Consider `NC(=O)COCCN1CCN(C(c2ccccc2)c2ccc(Cl)cc2)CC1` (stereo not given), for which the Potency result in assay [1], in assay [3], in assay [10], in [6], in [7] and in [8] was “inactive” throughout.

Turning to `CCN1CCN(c2cc(-c3ccc(F)cc3)c3c(n2)CCCCCC3)CC1`, the Potency entry in [1], in assay [3], in assay [10], in assay [9], in [5] and in assay [6] was “inactive” throughout. The Potency result in assay [7] and in assay [8] was “inactive” throughout.

As for `Nc1nc(=O)n([C@@H]2O[C@H](CO)[C@@H](O)[C@@H]2F)cc1I`, the Potency result in [1], in assay [10], in [4], in [9], in assay [5] and in assay [6] was “inactive” throughout. Moreover, the Potency result in [8] is “inactive”.

`CC(C)=CCC/C(C)=C/CC/C(C)=C/CCC(=O)OC/C=C(\C)CCC=C(C)C`: the Potency result in assay [1], in assay [3], in assay [10], in assay [9], in assay [6] and in assay [7] was “inactive” in each case. For the same compound, the Potency entry in assay [8] was “inactive”.

As for `CC[C@@]1(O)C(=O)OCc2c1cc1n(c2=O)Cc2c-1nc1ccccc1c2/C=N/OC(C)(C)C`, the Potency is 0.0211 µM (active) in [1]; 0.0211 µM (active) in [3]; 0.0596 µM (active) in assay [4]; 0.194 µM (active) in assay [9]; 0.0531 µM (active) in assay [5]; 0.0211 µM (active) in [6]. The Potency in assay [7] is 0.246 µM (active).

In the case of `O=C(O)C1CCC1`, the Potency result in assay [1], in assay [10], in [4], in [9], in assay [5] and in assay [6] was “inactive” throughout. For the same compound, the Potency result in assay [7] and in [8] was “inactive” in each case.

With `CC(C)(C)C1CCC(CC2=C(O)c3ccccc3C(=O)C2=O)CC1` (stereo not given), the Potency in assay [1] was 5.31 µM (active); in assay [6] it was 9.44 µM (active); in [7] it was 24.6 µM (active). Moreover, the Potency entry in [10] and in assay [8] was “inactive” throughout.
